Test results as given in PubChem BioAssay (Tox21).
Results filed as inconclusive are left out. Activity calls are given as the source filed them. Unless noted, the call rests on the fitted dose curve; in most records, active means well fitted curve in the direction sought with a large enough effect in the repeat runs; inconclusive means weak or mixed curves; inactive means no such curve, though single readings can be large; an effect the other way counts as inactive or inconclusive.

Legend:
[1] = qHTS assay to identify aromatase inhibitors - cell viability counter screen (AID 743084);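 further: cells stimulated with testosterone during compound exposure; nearly all actives have a fitted effect of over 55% in size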
[2] = molecular target: Aryl hydrocarbon receptor (Homo sapiens) (UniProt P35869); test: qHTS assay to identify small molecule that activate the aryl hydrocarbon receptor (AhR) signaling pathway (AID 743085); further: nearly all actives have a fitted effect of over 15% in size; further: potency means the concentration at half of the fitted maximal effect;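 on activation: HG2L7.5c1 human HepG2 liver cells with stably integrated DRE-driven firefly reporter; series mostly up to about 70 µM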
Outline: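 24 h compound exposure, 37C, HepG2-derived HG2L7.5c1 cells with DRE-responsive luciferase. Readouts: fluorescence viability, then luminescence at room temperature after 30 min.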

[3] = qHTS assay to identify small molecule that activate the aryl hydrocarbon receptor (AhR) signaling pathway - cell viability counter screen (AID 743086);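 further: HepG2 liver cells carrying the AhR DRE luciferase reporter; series mostly up to about 70 µM; nearly all actives have a fitted effect of over 45% in size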
Outline: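 HepG2-AhR-luc (HG2L7.5c1) cells, 4000/well, treated 24 h at 37 C with compound; viability measured as CellTiter-Fluor fluorescence after 30 min in the same wells as the luciferase read.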

[4] = molecular target: Peroxisome proliferator-activated receptor gamma (Homo sapiens) (UniProt P37231); test: qHTS assay to identify small molecule agonists of the peroxisome proliferator-activated receptor gamma (PPARg) signaling pathway (AID 743094; active means well fitted activation curve with a large enough effect in the signal ratio in the repeat runs, not every such curve was filed as active; the % refers to the signal ratio)
Outline: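 Cell-based bla reporter, HEK293H background, PPARg-driven UAS. Pre-incubation 5 h, 37C, 5% CO2. Compound 17 h, 37C. Substrate 1 h RT; fluorescence.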

[5] = qHTS assay to identify small molecule antagonists of the peroxisome proliferator-activated receptor gamma (PPARg) signaling pathway - cell viability counter screen (AID 743194); further: nearly all actives have a fitted effect of over 55% in size
Outline: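 Cytotoxicity counter screen in PPARg-bla HEK293H cells, same wells as reporter assay. Compounds plus 50 nM rosiglitazone (final) for 17 h at 37 C, then viability read by CellTiter-Glo luminescence.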

[6] = qHTS assay for small molecule agonists of the antioxidant response element (ARE) signaling pathway (AID 743202; active means well fitted activation curve with a large enough effect in the signal ratio in the repeat runs, not every such curve was filed as active; the % refers to the signal ratio)
Outline: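 HepG2 ARE-bla reporter line, 2,000 cells/well; 5 h preincubation 37 C/5% CO2; compound (DMSO) 16 h 37 C; B/G FRET substrate 2 h RT; fluorescence intensity.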

[7] = qHTS assay for small molecule agonists of the antioxidant response element (ARE) signaling pathway - cell viability counter screen (AID 743203; calls by dose curve; further: nearly all actives have a fitted effect of over 55% in size)
Outline: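 Measured in the same wells as the beta-lactamase ARE reporter, this read-out is CellTiter-Glo luminescence from HepG2 ARE-bla cells given compounds for 16 hrs.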

[8] = qHTS assay for small molecule activators of the heat shock response signaling pathway - cell viability counter screen (AID 743209); further: nearly all actives have a fitted effect of over 50% in size
Outline: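 Same-well multiplex: after 2.5 h room-temperature incubation with LiveBLAzer B/G substrate and fluorescence reading, CellTiter-Glo reagent was added to HSE-bla HeLa cells that had received compound for 5 h at 37 C; luminescence read after 30 min.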

[9] = qHTS assay to identify small molecule agonists of the peroxisome proliferator-activated receptor delta (PPARd) signaling pathway - cell viability counter screen (AID 743211); further: nearly all actives have a fitted effect of over 55% in size
Outline: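 Luminescent ATP viability assay (CellTiter-Glo, 30 min RT) in UAS-bla HEK293H cells carrying the PPAR delta reporter construct, 3000 cells/well, after a 17 h compound treatment at 37 C.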

[10] = molecular target: Peroxisome proliferator-activated receptor delta (Homo sapiens) (UniProt Q03181); test: qHTS assay to identify small molecule agonists of the peroxisome proliferator-activated receptor delta (PPARd) signaling pathway (AID 743212; calls by dose curve)
Outline: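 Read-out: beta-lactamase FRET fluorescence after 2 h room-temperature incubation with LiveBLAzer B/G substrate. Cells were HEK293H carrying a UAS-bla reporter for PPARd, treated at 37 C with DMSO-dissolved compounds.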

[11] = qHTS assay to identify small molecule antagonists of the peroxisome proliferator-activated receptor delta (PPARd) signaling pathway - cell viability counter screen (AID 743213); further: nearly all actives have a fitted effect of over 50% in size
Outline: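 HEK293H cells with the PPARd UAS-bla reporter, co-treated 17 h at 37 C with compounds and L165041 (300 nM final), were lysed with CellTiter-Glo. Luminescence indicated viable cell content.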

[12] = molecular target: Bile acid receptor (Homo sapiens) (UniProt Q96RI1); test: qHTS assay to identify small molecule antagonists of the farnesoid-X-receptor (FXR) signaling pathway (AID 743217; active means well fitted inhibition curve with a large enough effect in the signal ratio in the repeat runs, not every such curve was filed as active; the % refers to the signal ratio)
Outline: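 FRET fluorescence after 2 h room-temperature LiveBLAzer loading gives the readout. Prior step: FXR-bla HEK 293T cells, seeded and incubated 5 h, received test compounds plus 50 uM final CDCA for 16 h at 37 °C.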

[13] = qHTS assay to identify small molecule agonists of the farnesoid-X-receptor (FXR) signaling pathway - cell viability counter screen (AID 743218); further: nearly all actives have a fitted effect of over 45% in size
Outline: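 Readout: CellTiter-Glo luminescence, 30 min RT, multiplexed after the FXR-bla FRET reading. HEK 293T FXR-UAS-bla cells received compound 5 h post-plating and were incubated 16 h at 37 C.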

[14] = qHTS assay to identify small molecule antagonists of the farnesoid-X-receptor (FXR) signaling pathway - cell viability counter screen (AID 743221; active means well fitted cell-killing curve with a large enough effect in the repeat runs, not every such curve was filed as active; further: nearly all actives have a fitted effect of over 50% in size)
Outline: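 In GeneBLAzer FXR-UAS-bla HEK 293T cells stimulated with 50 uM chenodeoxycholic acid (final), compounds acted for 16 h at 37 C. Viability was assessed afterwards by CellTiter-Glo luminescence.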

[15] = molecular target: Vitamin D3 receptor (Homo sapiens) (UniProt P11473); test: qHTS assay to identify small molecule agonists of the vitamin D receptor (VDR) signaling pathway (AID 743222; calls by dose curve)
Outline: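 Following 4 h attachment at 37C, VDR-bla cells (2,000 per well) received DMSO-dissolved compounds or controls. After 16 h incubation, LiveBLAzer B/G FRET substrate was added and fluorescence read 2 h later at room temperature.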

[16] = molecular target: Vitamin D3 receptor (Homo sapiens) (UniProt P11473); test: qHTS assay to identify small molecule antagonists of the vitamin D receptor (VDR) signaling pathway (AID 743223; active means well fitted inhibition curve with a large enough effect in the signal ratio in the repeat runs, not every such curve was filed as active; the % refers to the signal ratio)
Outline: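 Agonist 1alpha,25-dihydroxyvitamin D3 (3 nM in well) was added with each compound to VDR-bla cells preincubated 4 h. Cells stood 16 h at 37C, then FRET substrate 2 h at room temperature; fluorescence intensity recorded.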

[17] = qHTS assay for small molecule activators of the heat shock response signaling pathway (AID 743210; active means well fitted activation curve with a large enough effect in the signal ratio in the repeat runs, with a control signal flat, not every such curve was filed as active; the % refers to the signal ratio;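 further: HeLa cells with beta-lactamase reporter driven by heat shock elements; series mostly up to about 63 µM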)
Outline: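 Beta-lactamase reporter read-out: FRET substrate fluorescence after 2.5 h at RT, following 5 h compound treatment at 37 C of HeLa cells carrying HSE-driven bla reporter; quantitative HTS format.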

[18] = molecular target: Bile acid receptor (Homo sapiens) (UniProt Q96RI1); test: qHTS assay to identify small molecule agonists of the farnesoid-X-receptor (FXR) signaling pathway (AID 743220; active means well fitted activation curve with a large enough effect in the signal ratio in the repeat runs, not every such curve was filed as active; the % refers to the signal ratio)
Outline: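 FXR-UAS-bla HEK 293T cells carrying a UAS-driven beta-lactamase reporter were plated for 5 h at 37C/5% CO2, then exposed to DMSO-dissolved Tox21 10K compounds for 16 h at 37C. A LiveBLAzer B/G FRET substrate was loaded for 2 h at room temperature before fluorescence reading.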

[19] = molecular target: Peroxisome proliferator-activated receptor gamma (Homo sapiens) (UniProt P37231); test: qHTS assay to identify small molecule antagonists of the peroxisome proliferator-activated receptor gamma (PPARg) signaling pathway (AID 743191; calls by dose curve; further: series mostly up to about 63 µM; nearly all actives have a fitted effect of over 30% in size)
Outline: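 GeneBLAzer PPARg UAS-bla HEK293H cells, 5 h post-plating, exposed to compounds 17 h at 37C. LiveBLAzer B/G FRET substrate added for 1 h at room temperature; beta-lactamase reporter read by fluorescence intensity.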

[20] = molecular target: Peroxisome proliferator-activated receptor delta (Homo sapiens) (UniProt Q03181); test: qHTS assay to identify small molecule antagonists of the peroxisome proliferator-activated receptor delta (PPARd) signaling pathway (AID 743215; active means well fitted inhibition curve with a large enough effect in the signal ratio in the repeat runs, not every such curve was filed as active; the % refers to the signal ratio;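 further: cells stimulated with agonist L165041 at 300 nM final during compound exposure; series mostly up to about 62 µM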)
Outline: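 Fluorescence from cleaved LiveBLAzer B/G FRET substrate (2 h, room temperature) reports PPARd-driven beta-lactamase in HEK293H UAS-bla cells. Cells had been treated 17 h at 37 C with compound plus 300 nM final L165041.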
On the % scale 0 is the no-effect control and ±100 the full control effect.

Sequence of Aryl hydrocarbon receptor (Homo sapiens) (P35869 whole entry, looked up): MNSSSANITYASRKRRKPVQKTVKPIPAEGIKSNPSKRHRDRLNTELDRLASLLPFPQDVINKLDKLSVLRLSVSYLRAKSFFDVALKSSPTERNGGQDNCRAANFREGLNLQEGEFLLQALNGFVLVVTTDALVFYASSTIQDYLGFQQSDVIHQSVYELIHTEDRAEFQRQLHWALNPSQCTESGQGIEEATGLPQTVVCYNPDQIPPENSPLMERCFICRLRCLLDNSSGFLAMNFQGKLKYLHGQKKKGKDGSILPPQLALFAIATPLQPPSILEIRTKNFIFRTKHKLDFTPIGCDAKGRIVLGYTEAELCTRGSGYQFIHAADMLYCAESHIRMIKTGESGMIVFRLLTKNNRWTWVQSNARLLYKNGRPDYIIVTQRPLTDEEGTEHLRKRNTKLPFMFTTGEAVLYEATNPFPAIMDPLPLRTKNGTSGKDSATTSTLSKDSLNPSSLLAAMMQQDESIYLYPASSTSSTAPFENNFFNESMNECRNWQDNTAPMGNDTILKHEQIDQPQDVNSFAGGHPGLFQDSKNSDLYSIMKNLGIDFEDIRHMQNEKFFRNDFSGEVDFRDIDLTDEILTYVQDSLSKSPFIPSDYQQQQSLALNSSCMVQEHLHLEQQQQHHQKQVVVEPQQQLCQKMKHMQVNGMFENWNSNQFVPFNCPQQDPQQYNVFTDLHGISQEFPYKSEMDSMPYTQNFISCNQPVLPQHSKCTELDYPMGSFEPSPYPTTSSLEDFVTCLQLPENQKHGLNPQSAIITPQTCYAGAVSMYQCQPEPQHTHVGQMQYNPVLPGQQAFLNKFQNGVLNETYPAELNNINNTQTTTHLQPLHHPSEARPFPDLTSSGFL
Sequence of Vitamin D3 receptor (Homo sapiens) (P11473 whole entry, looked up): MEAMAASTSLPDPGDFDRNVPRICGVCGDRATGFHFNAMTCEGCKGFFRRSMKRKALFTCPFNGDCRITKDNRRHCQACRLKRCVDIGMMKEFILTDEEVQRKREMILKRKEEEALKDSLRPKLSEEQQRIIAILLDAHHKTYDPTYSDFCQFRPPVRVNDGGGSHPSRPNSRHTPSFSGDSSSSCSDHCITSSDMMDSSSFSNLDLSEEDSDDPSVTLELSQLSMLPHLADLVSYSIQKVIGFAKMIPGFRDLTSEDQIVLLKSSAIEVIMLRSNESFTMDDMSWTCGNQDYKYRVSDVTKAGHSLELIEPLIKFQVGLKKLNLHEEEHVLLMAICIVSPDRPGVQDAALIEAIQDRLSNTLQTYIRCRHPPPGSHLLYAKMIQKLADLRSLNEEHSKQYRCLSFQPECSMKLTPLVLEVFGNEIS
Sequence of Bile acid receptor (Homo sapiens) (Q96RI1 whole entry, looked up): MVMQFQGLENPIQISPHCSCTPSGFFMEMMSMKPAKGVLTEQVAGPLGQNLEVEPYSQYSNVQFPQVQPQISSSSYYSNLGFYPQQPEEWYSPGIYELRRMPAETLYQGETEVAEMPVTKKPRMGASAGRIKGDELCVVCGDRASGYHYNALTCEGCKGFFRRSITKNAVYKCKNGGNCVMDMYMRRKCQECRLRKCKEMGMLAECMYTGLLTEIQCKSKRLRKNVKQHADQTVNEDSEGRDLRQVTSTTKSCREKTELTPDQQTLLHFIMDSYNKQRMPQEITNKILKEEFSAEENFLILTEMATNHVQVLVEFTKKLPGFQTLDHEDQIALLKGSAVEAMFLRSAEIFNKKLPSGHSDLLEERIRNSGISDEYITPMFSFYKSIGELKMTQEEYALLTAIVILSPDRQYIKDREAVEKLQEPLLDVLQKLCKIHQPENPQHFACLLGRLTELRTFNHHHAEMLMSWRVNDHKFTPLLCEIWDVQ
Sequence of Peroxisome proliferator-activated receptor delta (Homo sapiens) (Q03181 whole entry, looked up): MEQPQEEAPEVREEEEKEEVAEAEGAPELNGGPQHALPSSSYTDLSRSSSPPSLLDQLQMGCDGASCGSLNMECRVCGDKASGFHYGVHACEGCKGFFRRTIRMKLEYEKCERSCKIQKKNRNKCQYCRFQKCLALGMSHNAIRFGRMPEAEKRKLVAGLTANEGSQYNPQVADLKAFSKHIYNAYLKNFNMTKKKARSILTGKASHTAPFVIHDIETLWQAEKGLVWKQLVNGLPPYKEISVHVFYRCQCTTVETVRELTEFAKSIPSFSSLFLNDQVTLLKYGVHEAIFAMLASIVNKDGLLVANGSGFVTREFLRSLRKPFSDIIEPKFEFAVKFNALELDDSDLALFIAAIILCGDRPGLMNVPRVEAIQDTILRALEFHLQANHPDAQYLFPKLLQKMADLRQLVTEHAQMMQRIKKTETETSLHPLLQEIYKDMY
Sequence of Peroxisome proliferator-activated receptor gamma (Homo sapiens) (P37231 whole entry, looked up): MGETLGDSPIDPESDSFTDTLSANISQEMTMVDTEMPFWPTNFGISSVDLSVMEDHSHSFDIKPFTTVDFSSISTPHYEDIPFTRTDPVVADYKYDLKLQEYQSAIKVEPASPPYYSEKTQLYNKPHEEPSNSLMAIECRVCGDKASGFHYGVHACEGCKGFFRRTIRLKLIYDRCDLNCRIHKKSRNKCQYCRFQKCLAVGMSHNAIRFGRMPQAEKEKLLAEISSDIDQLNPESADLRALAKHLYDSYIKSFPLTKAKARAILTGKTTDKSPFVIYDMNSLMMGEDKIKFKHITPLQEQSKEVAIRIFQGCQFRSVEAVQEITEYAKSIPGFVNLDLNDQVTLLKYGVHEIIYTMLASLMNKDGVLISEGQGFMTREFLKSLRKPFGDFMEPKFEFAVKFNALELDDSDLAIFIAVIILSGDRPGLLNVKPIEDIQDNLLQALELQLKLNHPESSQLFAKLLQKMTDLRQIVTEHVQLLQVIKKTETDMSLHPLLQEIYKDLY

CC(C)CCCCCCOC(=O)C1CCCCC1C(=O)OCCCCCCC(C)C (configuration not stated)
inactive: Potency [1] | Potency [2] | Potency [3] | outcome [4] | outcome [5] | Potency [6] | outcome [7] | outcome [8] | outcome [9] | outcome [10] | outcome [11] | outcome [12] | Potency [13] | outcome [14] | outcome [15] | outcome [16]

Nc1ccc(/C=C/c2ccc(N)cc2S(=O)(=O)O)c(S(=O)(=O)O)c1
inactive: Potency [1] | Potency [2] | Potency [3] | activity change, negative = cytotoxicity [5] -0.597% [at 0.55 µM] | activation [6] -8.26% [at 0.756 µM] | viability change, negative = cytotoxic [7] -11% [at 0.756 µM] | activity change, negative = cytotoxicity [8] 6.28% [at 0.55 µM] | activation [17] 0.7% [at 0.55 µM] | activity change, negative = cytotoxicity [9] 4.06% [at 0.55 µM] | activation [10] -0.496% [at 0.55 µM] | viability change, negative = cytotoxic [11] -6.12% [at 0.575 µM] | activity change, negative = inhibition [12] 3.76% [at 0.55 µM] | viability change, negative = cytotoxic [13] 14.9% [at 0.55 µM] | activation [18] 1.54% [at 0.55 µM] | activity change, negative = cytotoxicity [14] 5.38% [at 0.55 µM] | activity change, negative = inhibition [16] 0.787% [at 0.628 µM]

Cc1c(C(C)C)c(=O)n(-c2ccccc2)n1C
inactive: Potency [1] | Potency [2] | outcome [4] | Potency [19] | outcome [5] | Potency [6] | outcome [7] | outcome [8] | outcome [17] | outcome [9] | Potency [13] | outcome [14] | outcome [15] | outcome [16]

CCCCOC(=O)[C@@H](C)Oc1ccc(Oc2ccc(C(F)(F)F)cn2)cc1
inactive: Potency [1] | Potency [2] | Potency [3] | outcome [4] | outcome [5] | outcome [8] | outcome [17] | outcome [9] | outcome [10] | outcome [11] | outcome [20] | outcome [12] | Potency [13] | outcome [14] | outcome [15] | outcome [16]

COc1cc2c3cc1Oc1cc(ccc1O)C[C@@H]1c4c(cc(OC)c(O)c4Oc4ccc(cc4)C[C@@H]3N(C)CC2)CC[N+]1(C)C
inactive: Potency [1] | Potency [2] | Potency [3] | outcome [4] | outcome [5] | Potency [6] | outcome [7] | outcome [8] | outcome [17] | outcome [9] | outcome [11] | outcome [20] | outcome [14] | outcome [15] | outcome [16]

CCCCC(CC)C(=O)OC(C)C (configuration not stated)
inactive: Potency [1] | Potency [2] | Potency [3] | outcome [4] | outcome [5] | Potency [6] | outcome [7] | outcome [8] | outcome [17] | outcome [9] | outcome [11] | outcome [12] | Potency [13] | outcome [18] | outcome [14] | outcome [15]

C=C(C)[C@@H]1CC[C@@H](C)C[C@@H]1O
inactive: Potency [1] | Potency [2] | Potency [3] | outcome [4] | outcome [5] | Potency [6] | outcome [7] | outcome [8] | outcome [17] | outcome [9] | outcome [11] | Potency [13] | outcome [14]

CC(C)(c1ccc(Oc2ccc3c(c2)C(=O)OC3=O)cc1)c1ccc(Oc2ccc3c(c2)C(=O)OC3=O)cc1
inactive: Potency [1] | Potency [2] | Potency [3] | outcome [4] | outcome [5] | Potency [6] | outcome [7] | outcome [8] | outcome [17] | outcome [9] | outcome [11] | outcome [20] | Potency [13] | outcome [14] | outcome [15]

CCS(=O)(=O)CCn1c([N+](=O)[O-])cnc1C
inactive: Potency [1] | Potency [2] | Potency [3] | outcome [4] | outcome [5] | Potency [6] | outcome [7] | outcome [8] | outcome [17] | outcome [9] | outcome [10] | outcome [11] | Potency [13] | outcome [14] | outcome [16]

COc1cccc2sc(N)nc12
active: Potency [2] 27.5 µM
inactive: Potency [1] | Potency [3] | outcome [4] | Potency [6] | outcome [7] | outcome [8] | outcome [17] | outcome [9] | outcome [12] | Potency [13] | outcome [18] | outcome [14] | outcome [16]

CC(C)c1ccccc1O
inactive: Potency [1] | Potency [2] | Potency [3] | outcome [5] | Potency [6] | outcome [7] | outcome [8] | outcome [17] | outcome [9] | outcome [20] | outcome [12] | Potency [13] | outcome [14] | outcome [16]

O=S(=O)(O)SSS(=O)(=O)O
inactive: Potency [1] | Potency [2] | Potency [3] | outcome [4] | outcome [5] | outcome [7] | outcome [8] | outcome [9] | outcome [10] | outcome [11] | Potency [13] | outcome [14]

O=C(O)C(=O)Nc1cccc(-c2nn[nH]n2)c1
inactive: Potency [1] | Potency [2] | Potency [3] | outcome [4] | outcome [5] | Potency [6] | outcome [8] | outcome [17] | outcome [9] | outcome [10] | outcome [12] | Potency [13] | outcome [18] | outcome [14] | outcome [15] | outcome [16]
